Nine compounds from PubChem BioAssay (Tox21) can be followed below.

Where “and” joins values, the source holds several entries; their conditions need not be identical. Equal entries are not always repeated. Inconclusive results are not listed. Calls of active or inactive are those of the source. Unless noted, calls come from the whole dose curve; as a rule, active = well fitted curve in the direction sought with a large enough effect in the repeat runs; inconclusive = weak or mixed curves; inactive = no such curve, though single readings can be large; an effect the other way counts as inactive or inconclusive.

The nature of test [1]: qHTS assay to identify small molecule agonists of the peroxisome proliferator-activated receptor delta (PPARd) signaling pathway - cell viability counter screen (AID 743211). Note: nearly all actives have a fitted effect of over 55% in size. Note: potency is the fitted concentration of half-maximal effect. The method, boiled down: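 Viability of GeneBLAzer PPARd UAS-bla HEK293H cells was assessed after 17 h compound incubation at 37C, using CellTiter-Glo reagent added after the reporter read and luminescence recorded 30 min later.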
A general note: qHTS replaces the single test concentration by a dilution series.

Test [2] can be described thus: qHTS assay to identify small molecule antagonists of the peroxisome proliferator-activated receptor delta (PPARd) signaling pathway - cell viability counter screen (AID 743213). Note: nearly all actives have a fitted effect of over 50% in size. Note: potency is the fitted concentration of half-maximal effect. The method, boiled down: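 Agonist-stimulated (L165041, 300 nM final) HEK293H PPARd UAS-bla cells are exposed to compounds for 17 h at 37 C, and ATP-based luminescence (CellTiter-Glo) from the same wells reports cytotoxicity.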

Test [3] in a line: qHTS assay to identify small molecule agonists of the vitamin D receptor (VDR) signaling pathway - cell viability counter screen (AID 743224). Note: nearly all actives have a fitted effect of over 50% in size. Note: potency is the fitted concentration of half-maximal effect. The method, boiled down:
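Plated VDR-bla cells (4 h, 37C) received compound, incubated 16 h, then LiveBLAzer substrate 2 h RT; CellTiter-Glo added afterwards, luminescence read at 30 min.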

Test [4] in a line: qHTS assay to identify small molecule antagonists of the vitamin D receptor (VDR) signaling pathway - cell viability counter screen (AID 743225). Note: nearly all actives have a fitted effect of over 50% in size. Note: potency is the fitted concentration of half-maximal effect. The method, boiled down:
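Cells (VDR-UAS-bla HEK 293T) are plated, rested 4 h at 37C, dosed with compound and 3 nM final 1-alpha,25-dihydroxy vitamin D3, and incubated 16 h. Viability is taken from CellTiter-Glo luminescence in the reporter wells.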

Test [5] is described as follows: qHTS assay to identify small molecule agonists of the NFkB signaling pathway - cell viability counter screen (AID 1159515; calls by dose curve; note: nearly all actives have a fitted effect of over 55% in size; note: potency is the fitted concentration of half-maximal effect). The method, boiled down:
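Using the same wells as the NFkB reporter read, ME-180 NFkB-bla cells given compounds for 5 hr were assessed for viability via CellTiter-Glo, with luminescence taken after a 30 min room-temperature incubation.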

Test [6] is described as follows: qHTS assay to identify small molecule antagonists of the retinoid-related orphan receptor gamma (ROR-gamma) signaling pathway - cell viability counter screen (AID 1159520). Note: nearly all actives have a fitted effect of over 50% in size. Note: potency is the fitted concentration of half-maximal effect. The method, boiled down:
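Tet-on ROR gamma CHO cells (1,000/well) were plated 4 hr, given compounds in DMSO for 2 hr at 37 C, then induced with 1 uM final doxycycline for 16 hr. Viability was read as ATP by CellTiter-Glo luminescence after 30 min.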

Test [7] can be described thus: qHTS assay to identify small molecule agonists of the AP-1 signaling pathway - cell viability counter screen (AID 1159525; calls by dose curve; note: nearly all actives have a fitted effect of over 55% in size; note: potency is the fitted concentration of half-maximal effect). The method, boiled down:
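ME-180 AP-1-bla, 2500 cells/well, Opti-MEM + 0.5% dialyzed FBS; overnight 37 °C; cpd 15-pt titration, 5 h 37 °C; CellTiter-Glo 30 min RT; luminescence read; normalised to TOAB and DMSO controls.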

Test [8] is described as follows: qHTS assay to identify small molecule agonists of the AP-1 signaling pathway (AID 1159526; calls by dose curve).
Test [9] in a line: qHTS assay to identify small molecule agonists of the farnesoid-X-receptor (FXR) signaling pathway - cell viability counter screen (AID 743218). Note: nearly all actives have a fitted effect of over 45% in size. Note: potency is the fitted concentration of half-maximal effect. The method, boiled down: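 Parallel cytotoxicity test: compound-treated (16 h, 37 C) HEK 293T FXR-bla reporter cells were lysed with CellTiter-Glo and luminescence recorded.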
Test [10] in a line: qHTS assay to identify small molecule antagonists of the farnesoid-X-receptor (FXR) signaling pathway - cell viability counter screen (AID 743221; active = well fitted cell-killing curve with a large enough effect in the repeat runs, not every such curve was filed as active; note: nearly all actives have a fitted effect of over 50% in size; note: potency is the fitted concentration of half-maximal effect). The method, boiled down:
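Quantitative HTS of the Tox21 10K library run in parallel with the beta-lactamase reporter read. HEK 293T cells carrying a UAS-driven bla reporter got compound and 50 uM CDCA (final) for 16 h; ATP-based luminescence followed.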

For test [11], the target named is Vitamin D3 receptor (Homo sapiens) (UniProt P11473). Briefly: qHTS assay to identify small molecule agonists of the vitamin D receptor (VDR) signaling pathway (AID 743222; calls by dose curve; note: potency is the fitted concentration of half-maximal effect). The method, boiled down: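 In VDR-bla cells, compound-induced beta-lactamase expression is quantified by FRET substrate fluorescence. Treatment lasts 16 h at 37C; substrate develops 2 h at room temperature.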

The nature of test [12]: qHTS assay to identify small molecule agonists of the endoplasmic reticulum stress response signaling pathway - cell viability counter screen (AID 1159517; calls by dose curve). The method, boiled down:
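Luminescence readout: CellTiter-Glo, 30 min RT, same wells as the ESRE-bla reporter read. HeLa ESRE-bla, 1,500 cells/well, o/n 37 C; cpd 5 hr 37 C/5% CO2.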

Test [13] concerns the target Retinoic acid receptor RXR-alpha (Homo sapiens) (UniProt P19793). The test can be described thus: qHTS assay to identify small molecule agonists of the RXR signaling pathway (AID 1159527; calls by dose curve; note: nearly all actives have a fitted effect of over 35% in size). The method, boiled down:
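qHTS of the Tox21 10K library in GeneBLAzer RXR-alpha HEK 293T cells carrying a beta-lactamase reporter […]; 16 hr treatment, 9-cis retinoic acid as agonist control, FRET read-out.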

In test [14] the target is Peroxisome proliferator-activated receptor delta (Homo sapiens) (UniProt Q03181). Briefly: qHTS assay to identify small molecule antagonists of the peroxisome proliferator-activated receptor delta (PPARd) signaling pathway (AID 743215; active = well fitted inhibition curve with a large enough effect in the signal ratio in the repeat runs, not every such curve was filed as active; the % refers to the signal ratio; note: potency is the fitted concentration of half-maximal effect). The method, boiled down: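 HEK293H UAS-bla, PPARd; agonist L165041 300 nM final with cpd in DMSO; 37 C 17 h; FRET substrate, RT 2 h; fluorescence intensity.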

For test [15], the target named is Bile acid receptor (Homo sapiens) (UniProt Q96RI1). Briefly: qHTS assay to identify small molecule agonists of the farnesoid-X-receptor (FXR) signaling pathway (AID 743220; active = well fitted activation curve with a large enough effect in the signal ratio in the repeat runs, not every such curve was filed as active; the % refers to the signal ratio). The method, boiled down: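 Beta-lactamase reporter under UAS control in GeneBLAzer FXR HEK 293T cells (5000/well) measured with LiveBLAzer FRET substrate after 2 h at room temperature. Compound exposure lasted 16 h at 37C.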

For test [16], the target named is Nuclear receptor ROR-gamma (Homo sapiens) (UniProt P51449). The test can be described thus: qHTS assay to identify small molecule antagonists of the retinoid-related orphan receptor gamma (ROR-gamma) signaling pathway (AID 1159521; note: nearly all actives have a fitted effect of over 50% in size; note: potency is the fitted concentration of half-maximal effect). The method, boiled down: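 RORγ antagonism is scored from reduced reporter luminescence in Tet-on CHO cells. Induction used 1 uM final doxycycline hyclate for 16 h at 37 C, following a 2 h compound exposure.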

For test [17], the target named is Peroxisome proliferator-activated receptor delta (Homo sapiens) (UniProt Q03181). Briefly: qHTS assay to identify small molecule agonists of the peroxisome proliferator-activated receptor delta (PPARd) signaling pathway (AID 743212; calls by dose curve). The method, boiled down: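 GeneBLAzer PPARd UAS-bla HEK293H cells (beta-lactamase reporter under UAS control), plated and rested 5 h at 37 C, then exposed to compounds in DMSO at 37 C; LiveBLAzer B/G FRET substrate added, 2 h room temperature, fluorescence read.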

Test [18] addresses Bile acid receptor (Homo sapiens) (UniProt Q96RI1). Briefly: qHTS assay to identify small molecule antagonists of the farnesoid-X-receptor (FXR) signaling pathway (AID 743217; active = well fitted inhibition curve with a large enough effect in the signal ratio in the repeat runs, not every such curve was filed as active; the % refers to the signal ratio). The method, boiled down:
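GeneBLAzer FXR-UAS-bla HEK 293T, CDCA-stimulated (50 uM final). Compound treatment 16 h, 37 °C. Detection: beta-lactamase cleavage of B/G FRET substrate, fluorescence.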

The target in test [19] is Vitamin D3 receptor (Homo sapiens) (UniProt P11473). The test can be described thus: qHTS assay to identify small molecule antagonists of the vitamin D receptor (VDR) signaling pathway (AID 743223; active = well fitted inhibition curve with a large enough effect in the signal ratio in the repeat runs, not every such curve was filed as active; the % refers to the signal ratio). The method, boiled down:
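Fluorescence from LiveBLAzer B/G FRET substrate, read after 2 h at room temperature, reflects beta-lactamase reporter activity in VDR-bla cells treated 16 h at 37C with compounds and agonist 1alpha,25-dihydroxyvitamin D3 (3 nM final).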

Sequence of Vitamin D3 receptor (Homo sapiens) (P11473 whole entry, looked up): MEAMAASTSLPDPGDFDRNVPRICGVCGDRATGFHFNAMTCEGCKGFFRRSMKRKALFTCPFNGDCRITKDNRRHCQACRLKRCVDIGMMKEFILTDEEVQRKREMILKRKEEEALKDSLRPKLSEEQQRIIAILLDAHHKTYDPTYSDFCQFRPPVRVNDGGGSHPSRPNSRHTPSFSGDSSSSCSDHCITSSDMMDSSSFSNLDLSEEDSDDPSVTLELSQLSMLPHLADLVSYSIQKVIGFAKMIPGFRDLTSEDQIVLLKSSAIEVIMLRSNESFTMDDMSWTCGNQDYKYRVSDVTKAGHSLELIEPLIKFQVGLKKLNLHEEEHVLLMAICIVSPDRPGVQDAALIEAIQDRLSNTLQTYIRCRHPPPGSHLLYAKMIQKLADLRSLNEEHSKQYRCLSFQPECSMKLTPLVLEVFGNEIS
Sequence of Bile acid receptor (Homo sapiens) (Q96RI1 whole entry, looked up): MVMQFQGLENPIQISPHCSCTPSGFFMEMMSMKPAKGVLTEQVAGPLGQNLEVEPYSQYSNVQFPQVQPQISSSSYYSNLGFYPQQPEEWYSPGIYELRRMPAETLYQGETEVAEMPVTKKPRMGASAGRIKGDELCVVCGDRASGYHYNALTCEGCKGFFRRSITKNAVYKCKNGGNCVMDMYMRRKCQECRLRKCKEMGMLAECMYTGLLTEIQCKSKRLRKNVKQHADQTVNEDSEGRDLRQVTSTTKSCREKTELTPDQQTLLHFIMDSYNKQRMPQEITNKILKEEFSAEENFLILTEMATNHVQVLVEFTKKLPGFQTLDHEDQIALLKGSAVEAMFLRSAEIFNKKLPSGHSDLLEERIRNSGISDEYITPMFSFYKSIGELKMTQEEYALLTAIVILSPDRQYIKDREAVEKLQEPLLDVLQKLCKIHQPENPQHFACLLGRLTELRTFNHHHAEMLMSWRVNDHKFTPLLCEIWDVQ
Sequence of Peroxisome proliferator-activated receptor delta (Homo sapiens) (Q03181 whole entry, looked up): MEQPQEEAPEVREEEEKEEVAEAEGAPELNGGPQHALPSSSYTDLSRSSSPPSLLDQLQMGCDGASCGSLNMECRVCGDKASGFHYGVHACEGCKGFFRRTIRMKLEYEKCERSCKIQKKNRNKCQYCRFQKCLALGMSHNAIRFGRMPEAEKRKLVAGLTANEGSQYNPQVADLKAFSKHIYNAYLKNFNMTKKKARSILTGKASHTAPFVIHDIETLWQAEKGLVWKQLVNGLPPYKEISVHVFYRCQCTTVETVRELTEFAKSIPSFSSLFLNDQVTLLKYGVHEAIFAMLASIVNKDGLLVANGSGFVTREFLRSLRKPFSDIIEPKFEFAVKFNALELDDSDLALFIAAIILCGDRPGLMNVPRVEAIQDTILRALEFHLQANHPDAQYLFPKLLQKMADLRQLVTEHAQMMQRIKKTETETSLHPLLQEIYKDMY
Sequence of Retinoic acid receptor RXR-alpha (Homo sapiens) (P19793 whole entry, looked up): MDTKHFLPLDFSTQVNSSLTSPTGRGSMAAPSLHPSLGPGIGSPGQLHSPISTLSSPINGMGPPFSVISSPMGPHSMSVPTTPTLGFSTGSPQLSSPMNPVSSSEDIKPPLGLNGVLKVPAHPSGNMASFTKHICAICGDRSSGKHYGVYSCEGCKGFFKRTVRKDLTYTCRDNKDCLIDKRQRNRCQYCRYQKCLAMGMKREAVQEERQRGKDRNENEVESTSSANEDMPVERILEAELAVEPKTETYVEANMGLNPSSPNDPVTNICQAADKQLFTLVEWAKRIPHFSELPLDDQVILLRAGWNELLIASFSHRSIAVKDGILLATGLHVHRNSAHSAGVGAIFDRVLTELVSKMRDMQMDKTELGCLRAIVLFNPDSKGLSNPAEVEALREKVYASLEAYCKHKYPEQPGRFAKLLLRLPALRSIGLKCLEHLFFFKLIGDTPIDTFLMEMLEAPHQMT

For the compound `C[C@@H]1O[C@@H](O[C@H]2C[C@@H](O)[C@]3(CO)[C@H]4[C@H](O)C[C@]5(C)[C@@H](C6=CC(=O)OC6)CC[C@]5(O)[C@@H]4CC[C@]3(O)C2)[C@H](O)[C@H](O)[C@H]1O`, the Potency is 46.5 nM (active) and 188 nM (active) in test [1]; 16.5 nM (active) and 133 nM (active) in test [2]; 16.5 nM (active) and 75 nM (active) in test [3]; 16.5 nM (active) and 107 nM (active) in [4]; 0.0261 µM (active) in [5]. For the same compound, the Potency entry in [6], in test [7] and in test [8] was “inactive” each time.
For the compound `CCCOCC(=Nc1ccc(Cl)cc1C(F)(F)F)n1ccnc1`, the Potency was 13.8 µM (active) in [1]; 21.9 µM (active) in [2]; 17.4 µM (active) in test [9]; 21.9 µM (active) in test [10]; 34.6 µM (active) in test [11]; 7.76 µM (active) in [3]. In addition, the Potency in [4] was 12.3 µM (active); in [5] it was 30.9 µM (active); in [12] it was 34.6 µM (active). The call in test [13] was inactive.
With `CC1(c2ccc(Oc3ccccc3)cc2)OC(=O)N(Nc2ccccc2)C1=O` (centres undefined), the Potency in test [2] is 43.9 µM (active); in [14], 24.7 µM (active); in test [9] it was 39.1 µM (active); in test [3], 17.5 µM (active); in [4], 39.1 µM (active); in [6], 54.8 µM (active). For the same compound, the Potency in test [16] is 6.15 µM (active). The compound was classed as inactive in test [15]. In addition, the Potency entry in test [5] and in [7] was “inactive” in each case.
Consider `CC(C)OC(=O)C(O)(c1ccc(Cl)cc1)c1ccc(Cl)cc1`, for which the Potency entry in [1], in test [17], in test [2], in [14], in [18] and in test [9] was “inactive” each time. The Potency entry in test [10] and in [11] was “inactive” in each case. Moreover, in test [15], the compound was classed as inactive. Besides, the Potency was 49 µM (active) in test [5], 68.6 µM (active) in test [6], 54.5 µM (active) in [16] and 34.7 µM (active) in [7].
Turning to `C=CC(=O)OCCCCOC(=O)C=C`, the Potency was 43.6 µM (active) in test [2], 54.9 µM (active) in [9] and 19.3 µM (active) in test [6]. The Potency entry in test [4] and in [5] was “inactive” in each case.
As to `CCCCCCCCCCCCCCCCCCn1cc[n+](C)c1`, the Potency was 10.9 µM (active) in test [1]; 7.72 µM (active) in test [2]; 19.4 µM (active) in test [14]; 48.7 µM (active) in test [9]; 34.5 µM (active) in test [10]; 9.72 µM (active) in test [3]. The Potency was 19.4 µM (active) in test [4], 48.7 µM (active) in [5], 60.8 µM (active) in test [6] and 3.05 µM (active) in test [16]. Further, the Potency result in [7] and in test [8] was “inactive” throughout.
Regarding `Cc1c(Cl)c(=O)oc2cc(OP(=O)(OCCCl)OCCCl)ccc12`, the Potency result in test [1], in test [2], in [9], in test [10], in test [3] and in [4] was “inactive” in each case. For the same compound, the Potency entry in test [5], in test [6], in test [16], in test [7] and in test [8] was “inactive” throughout. For the same compound, in test [13], the compound was classed as inactive.
Regarding `CCN(CC)c1c([N+](=O)[O-])cc(C(F)(F)F)c(N)c1[N+](=O)[O-]`, the Potency result in test [1], in test [17], in test [2], in test [14], in test [10] and in [11] was “inactive” in each case. Moreover, the Potency result in test [19], in [3], in [4] and in test [5] was “inactive” throughout. Further, in test [16], the Potency was 27.3 µM (active).
As for `COP(=O)(OC)SCn1c(=O)oc2cc(Cl)cnc21`, the Potency entry in [17], in test [2], in test [10], in [11], in [5] and in test [6] was “inactive” in each case. Besides, the Potency result in [16] and in test [7] was “inactive” throughout.
